Rows were chosen to be rich in hits. Some 19% of all compounds tested hit in one or more screens of this group.
uPA generation: inhibitors of cell surface uPA generation | cell surface uPA generation assay, qHTS | Potency, µM (doses to about 38.3 µM), actives largely listed as inhibitors | hit rate 0.31% among 330,000 | AID 540303; active = well fitted inhibition curve with a large enough effect; inconclusive = small, poorly fitted or top-dose-only effect; inactive = no such curve, though single readings can be large or run the other way; tested in mouse RAW 264.7 cells; note: nearly all actives have a fitted effect of over 55% in size
DT40 TDP1 no CPT: qHTS for Inhibitors of human tyrosyl-DNA phosphodiesterase 1 (TDP1): qHTS in cells in absence of CPT. Potency, µM (top dose mostly 46.2 µM), most hits filed as inhibitors. DT40 Tdp1-/- hTDP1 cells, no CPT, ATP luminescence, 48 h. hit rate 15% among 420,000; note: nearly all actives have a fitted effect of over 55% in size
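Stably hTDP1-transfected Tdp1-null chicken DT40 cells were treated with library compounds minus camptothecin and grown for at least 48 hr at 37 °C, after which cellular ATP was quantified by luminescence.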
HT1080-NT tox: kills 2HG-producing HT-1080-NT fibrosarcoma cells; hit rate 1.6% among 360,000; HT-1080-NT fibrosarcoma viability, CellTiter-Glo ATP luminescence, 48 h; Potency, µM (titrated, usually from 46.1 µM), usual class: cytotoxic;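 note: NT is the 2HG producing partner of a matched IDH1 knockdown line; nearly all actives have a fitted effect of over 55% in size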
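Toxicity toward the 2HG-producing NT line was scored as %Activity, normalised to DMSO and no-cell wells, from CellTiter-Glo luminescence after 48 hours' treatment.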
TDP1 cell CPT: growth inhibition of DT40 Tdp1-/-;hTDP1 cells with camptothecin (screen for TDP1 inhibitors); hit rate 12% among 420,000; Potency, µM (series often up to 46.2 µM), hits mostly inhibitors; chicken DT40 Tdp1-/-;hTDP1 cells + 20 nM CPT, ATP luminescence, 48 h; note: nearly all actives have a fitted effect of over 55% in size
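Cell growth measured by CellTiter-Glo luminescence after a minimum 48 h, 37 C compound exposure with 20 nM CPT in Tdp1-knockout DT40 cells stably expressing hTDP1, seeded 400/well; qHTS titration format.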
IL1B secr inh: blocks inflammasome-driven IL-1 beta release. THP-1 LPS/ATP IL-1B secretion, AlphaLISA, 16 h; hits give low values. activity change, % at 57.5 µM. hit rate 4.7% among 360,000. AID 743279; in the data active = activity change below about -50%; inconclusive = mostly about -30% to -49%
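Secreted IL-1B measured by AlphaLISA bead assay after 16 h compound exposure of THP-1 cells; compounds (final up to 57.5 uM) added 1 h before LPS (250 ng/mL) and ATP (1.25 mM) stimulation; lower signal means less secretion.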
HT1080 IDH1KD tx: HT-1080 IDH1 knockdown cell toxicity (counter line); AID 686971; hit rate 2% among 360,000; HT-1080 IDH1 knockdown viability, ATP luminescence, 48 h; Potency, µM (doses to about 46.1 µM), usual class: cytotoxic
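Cytotoxicity counter-line: IDH1KD HT-1080, 48 h, CellTiter-Glo. Curves classed by r2, magnitude and activity.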
Of the large screens only hits and unclear results are named; the others gave an inactive call. Unless noted, calls come from the whole dose curve; as a rule, active = well fitted curve in the direction sought with a large enough effect; inconclusive = small, poorly fitted or top-dose-only effect, or another doubt; inactive = no such curve, though single readings can be large; an effect the other way counts as inactive or inconclusive.

COCCNc1ncnc2c1ncn2[C@H]1CN(Cc2ccccc2)C[C@@H](CO)O1	none (no result: uPA generation)
Cc1nc(-c2ccc(S(=O)(=O)N(Cc3ccccc3)C(C)C)cc2)co1	DT40 TDP1 no CPT 15µM, TDP1 cell CPT inconclusive (no result: uPA generation, HT1080-NT tox, IL1B secr inh, HT1080 IDH1KD tx)
CCOc1ccc(S(=O)(=O)NCc2ccccn2)cc1NC(=O)c1ccccc1F	DT40 TDP1 no CPT 0.651µM, HT1080-NT tox 0.92µM, TDP1 cell CPT 0.651µM, HT1080 IDH1KD tx inconclusive
COc1cc(C(c2sc3nc(C)nn3c2O)N2CCc3ccccc3C2)cc(OC)c1OC (configuration not stated)	DT40 TDP1 no CPT 10µM, TDP1 cell CPT 23µM
NC(=O)c1ccc(NC(=O)COC(=O)c2c3c(nc4ccccc24)/C(=C\c2cccs2)CCC3)cc1	DT40 TDP1 no CPT 21µM, TDP1 cell CPT inconclusive
Cc1cc(C)nc(NC(=O)c2c(-c3c(Cl)cccc3Cl)noc2C)n1	DT40 TDP1 no CPT inconclusive
CCn1c(N2CCN(CC(=O)c3ccc(OC)cc3)CC2)nc2ccccc21	none
O=C(NCc1ccccc1)C(c1ccncc1)N(C(=O)c1csnn1)c1cccc(F)c1 (configuration not stated)	none
Clc1ccc(-c2nc3ccc(Cl)cn3c2Cc2ccsc2)cc1	DT40 TDP1 no CPT inconclusive, HT1080 IDH1KD tx inconclusive (no result: uPA generation)
N=c1n(Cc2ccccc2)c2ccccc2n1Cc1ccccc1	DT40 TDP1 no CPT 21µM, HT1080-NT tox inconclusive, TDP1 cell CPT 18µM (no result: IL1B secr inh)
CNC(=O)C1CCC(Cn2c(=O)c3sccc3n(Cc3ccc(F)cc3)c2=O)CC1 (configuration not stated)	DT40 TDP1 no CPT 8.2µM, TDP1 cell CPT 8.2µM (no result: uPA generation, HT1080-NT tox, IL1B secr inh, HT1080 IDH1KD tx)
Cc1c(C(=O)N2CCN(Cc3ccc4c(c3)OCO4)CC2)sc2ncnc(N3CCN(c4ccccc4)CC3)c12	uPA generation inconclusive, DT40 TDP1 no CPT 4.6µM, TDP1 cell CPT inconclusive, HT1080 IDH1KD tx inconclusive
O=[N+]([O-])c1ccc(N/N=C/c2sc(N3CCOCC3)nc2-c2ccccc2)c(S(=O)(=O)Nc2ccccc2Cl)c1	DT40 TDP1 no CPT 1.84µM, TDP1 cell CPT 3.26µM
COC(=O)c1ccc(COc2ccc(Cl)cc2)o1	none
COc1ccc(OCC(=O)N2CCCC(Nc3ccc(C)c(C)c3)C2)cc1 (configuration not stated)	none (no result: uPA generation)
CC(C)(C)NC(=O)c1ccc(COc2ccc(Cl)cc2Cl)o1	DT40 TDP1 no CPT inconclusive, HT1080-NT tox inconclusive, IL1B secr inh -69
O=C(O)C1CCN(S(=O)(=O)c2ccc3[nH]ccc3c2)CC1	none (no result: uPA generation)
CC(=O)Nc1cccc(-c2csc(C(C)(NC(C)=O)c3ccccc3)n2)c1 (configuration not stated)	DT40 TDP1 no CPT inconclusive, TDP1 cell CPT 25.9µM (no result: uPA generation)
Cc1[nH]n(-c2cccc3ccccc23)c(=O)c1C=Nc1ccc2[nH]c(=O)[nH]c2c1	none
O=C(Nc1ccsc1C(=O)N1CCCC1)c1ccccc1	DT40 TDP1 no CPT 21µM, TDP1 cell CPT 16µM
Cc1ccc(OCc2cc(C(=O)NCC3COCCO3)no2)cc1C (configuration not stated)	uPA generation inconclusive, DT40 TDP1 no CPT inconclusive, TDP1 cell CPT inconclusive
CCn1cc(C(=O)N2CCN(c3ccccc3)CC2)c(=O)c2cc(S(=O)(=O)N3CCC(C)CC3)ccc21	TDP1 cell CPT inconclusive (no result: uPA generation, HT1080-NT tox, IL1B secr inh, HT1080 IDH1KD tx)
COc1ccccc1N1CCN(C(=O)CN2C(=O)c3cccc4cccc(c34)C2=O)CC1	DT40 TDP1 no CPT inconclusive, TDP1 cell CPT 26µM, IL1B secr inh inconclusive
CC(C)(C)c1ccc(-n2ncc3c2CCCC3NC(=O)c2ccncc2)cc1 (configuration not stated)	DT40 TDP1 no CPT 10µM, TDP1 cell CPT 12µM
COc1ccc(C)cc1NC(=O)CNC(c1ccccc1)c1ccc(C)cc1 (configuration not stated)	uPA generation 1.8µM, DT40 TDP1 no CPT 3.3µM, HT1080-NT tox inconclusive, TDP1 cell CPT 3.3µM, HT1080 IDH1KD tx 5.2µM
CC(=O)Nc1ccc(NC(=O)CSc2ccc3nnc(-c4cccnc4)n3n2)cc1	none
Cc1ccc([N+](=O)[O-])cc1NC(=O)C(Sc1ccccc1)c1ccccc1 (configuration not stated)	DT40 TDP1 no CPT 16.4µM, TDP1 cell CPT inconclusive
CC1(C)Nc2ccc(O)cc2-c2c1ssc2=S	DT40 TDP1 no CPT 2.1µM, TDP1 cell CPT 0.73µM
CC1=C(C(=O)N(C(C)C)C(C)C)CC(CC(=O)NCc2cccs2)C(=O)N1CCC1=CCCCC1 (configuration not stated)	DT40 TDP1 no CPT inconclusive, TDP1 cell CPT inconclusive (no result: uPA generation)
COc1ccc(-c2nc3ccc(Br)cn3c2Cc2cccc(Cl)c2)cc1OC	DT40 TDP1 no CPT 20.6µM, HT1080-NT tox inconclusive, TDP1 cell CPT inconclusive, IL1B secr inh inconclusive, HT1080 IDH1KD tx inconclusive (no result: uPA generation)
O=C(CC[C@H]1O[C@@H](n2ccc(=O)[nH]c2=O)[C@H](O)[C@@H]1O)NCC1CCCO1 (some centres not stated)	none (no result: uPA generation)
O=C(O)COc1nn(Cc2ccccc2)c2ccccc12	none (no result: uPA generation, HT1080-NT tox, IL1B secr inh, HT1080 IDH1KD tx)
CC1CCN(c2ccc3c(c2)S(=O)(=O)c2cccc(C(=O)NCc4ccc(F)cc4)c2C3=O)CC1	DT40 TDP1 no CPT inconclusive, TDP1 cell CPT inconclusive
CC1CCN(CC(=O)Nc2ccc(S(=O)(=O)N3CCCCC3)cc2)CC1	TDP1 cell CPT inconclusive
O=[N+]([O-])c1cc(S(=O)(=O)C(F)(F)F)ccc1NCC1CCCO1 (configuration not stated)	none
Cc1ccc(C)c(C(=O)CN2C3=NCCCN3c3ccccc32)c1	DT40 TDP1 no CPT inconclusive, HT1080-NT tox inconclusive, TDP1 cell CPT 16µM, IL1B secr inh -66, HT1080 IDH1KD tx inconclusive
N#CCCn1c(=O)c(CCc2ccccc2)nc2cnc(N3CCOCC3)nc21	none (no result: uPA generation, HT1080-NT tox, IL1B secr inh, HT1080 IDH1KD tx)
Cc1cccc(CNC(=O)c2cnn(-c3nccc(-c4cc(C)sc4C)n3)c2C)n1	none (no result: uPA generation, HT1080-NT tox, IL1B secr inh, HT1080 IDH1KD tx)
CC(C)C(C(=O)OCC(=O)c1ccccc1)N1C(=O)C2C3C=CC(C3)C2C1=O (configuration not stated)	uPA generation inconclusive
Cc1ccccc1CN1CCN(CC(=O)NCc2ccccc2Cl)C1=O	none (no result: uPA generation, HT1080-NT tox, IL1B secr inh, HT1080 IDH1KD tx)
CC1(C)CC(N2CCCC2)=CC(=[N+]2CCCC2)C1	uPA generation inconclusive, DT40 TDP1 no CPT 0.29µM, HT1080-NT tox inconclusive, TDP1 cell CPT 0.41µM, HT1080 IDH1KD tx inconclusive
CN1CCc2c(sc(NC(=O)c3ccc(S(=O)(=O)N4CCCC4)cc3)c2C(N)=O)C1	DT40 TDP1 no CPT 16.4µM, TDP1 cell CPT inconclusive
COc1ccccc1/C=C/C(=O)OCC(=O)NCc1ccco1	DT40 TDP1 no CPT inconclusive, TDP1 cell CPT 18.4µM
COC(CNC(=O)CCc1c(C)nc2c(-c3ccc(F)cc3)c(C)nn2c1C)OC	DT40 TDP1 no CPT inconclusive
CCC(=O)NC1CC(=O)N(c2ccc3c(c2)OCCO3)C1 (configuration not stated)	none (no result: uPA generation, HT1080-NT tox, IL1B secr inh, HT1080 IDH1KD tx)
